The source of these data is PubChem BioAssay (EPA / NIEHS).

Inconclusive results are not listed. Some structures have more than one record in an assay (separate samples or runs), and their calls can disagree. The source made the active and inactive calls. How the source made its calls: active means hit-call score of the fitted dose curve at least 0.9, where 1 is the maximum; inconclusive means response in the unintended direction; inactive means score below 0.9.

For test [1], the target named is human Matrix Metalloproteinase-7 (MMP7), MMP7 (gene 4316) (UniProt P09237). The test can be described thus: NVS_ENZ_hMMP7: NovaScreen (NVS) Enzymatic Assay for human Matrix Metalloproteinase-7 (MMP7) (AID 2283183). The essentials: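 Compounds first tested at 25 uM in duplicate, then at up to 50 uM in concentration series if active. Protease activity measured by fluorescence intensity 1 h after dosing, with fitting relative to DMSO.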

The target in test [2] is human Matrix Metalloproteinase-3 (MMP3), MMP3 (gene 4314) (UniProt P08254). Kind of test: NVS_ENZ_hMMP3: NovaScreen (NVS) Enzymatic Assay for human Matrix Metalloproteinase-3 (MMP3) (AID 2283185). In a few lines:
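Fluorescent substrate turnover by recombinant MMP3 read after 1 h, signal loss scored against DMSO. Compounds first run in duplicate at 25 uM single dose, then actives confirmed by concentration series.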

The target of test [3] is Collagenase 3 (Homo sapiens) (UniProt P45452). The test can be described thus: NVS_ENZ_hMMP13: NovaScreen (NVS) Enzymatic Assay for human Matrix Metalloproteinase-13 (MMP13) (AID 2283182). The essentials: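 Recombinant MMP13 cleaving fluorescent substrate, cell-free, measured 1 h after dosing. Primary duplicate screen at 25 uM; actives tested in concentration-response up to 50 uM; loss of signal relative to DMSO.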

Test [4] has as its target human Phosphodiesterase 5 (PDE5), PDE5A (gene 8654) (UniProt O76074). Kind of test: NVS_ENZ_hPDE5: NovaScreen (NVS) Enzymatic Assay for human Phosphodiesterase 5 (PDE5) (AID 2283194). In a few lines:
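Screening began in duplicate at 25 uM, with actives taken into concentration-response. Enzyme activity of recombinant PDE5 toward its substrate was measured at 1 h by fluorescence mobility-shift detection, relative to DMSO controls.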

Test [5] addresses human Protein Phosphatase, Mg2+/Mn2+ Dependent 1A (PPM1A), PPM1A (gene 5494) (UniProt P35813). Kind of test: NVS_ENZ_hPPM1A: NovaScreen (NVS) Enzymatic Assay for human Protein Phosphatase, Mg2+/Mn2+ Dependent 1A (PPM1A) (AID 2283198). The essentials:
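Primary screen in duplicate at 25 uM, with actives then titrated to a maximum of 50 uM. Recombinant PPM1A dephosphorylation of fluorescent substrate measured at 1 h, with substrate and product separated by mobility shift; inhibition fitted against DMSO.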

Test [6] concerns the target human Phosphodiesterase 10 (PDE10), PDE10A (gene 10846) (UniProt Q9Y233). Kind of test: NVS_ENZ_hPDE10: NovaScreen (NVS) Enzymatic Assay for human Phosphodiesterase 10 (PDE10) (AID 2283195). In a few lines: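 Biochemical single-readout PDE10A assay, cell-free, extracted protein. Compounds first screened at 25 uM in duplicate, hits then titrated to 50 uM max. Activity measured after 1 h; loss-of-signal fitted against DMSO negative control.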

Test [7] has as its target human Insulin Receptor (InsR), INSR (gene 3643) (UniProt P06213). The test can be described thus: NVS_ENZ_hInsR: NovaScreen (NVS) Enzymatic Assay for human Insulin Receptor (InsR) (AID 2283168). In a few lines: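 Cell-free enzyme assay read 1 h post-dose by fluorescence after substrate/product mobility-shift separation. Duplicate 25 uM primary screen, then singleton concentration-response up to 50 uM for compounds passing threshold; loss of signal vs DMSO.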

Test [8] has as its target Serine/threonine-protein phosphatase PP1-alpha catalytic subunit (Homo sapiens) (UniProt P62136). Kind of test: NVS_ENZ_hPPP1CA: NovaScreen (NVS) Enzymatic Assay for human Protein Phosphatase 1 Aatalytic subunit Alpha (PPP1CA) (AID 2283200). The essentials:
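Chemicals were first screened in duplicate at 25 uM, and those passing threshold (e.g. 30% inhibition) were run as concentration series to 50 uM. Cell-free recombinant protein, 1.33 h read, fluorescent substrate/product mobility-shift detection, normalised to DMSO.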

In test [9] the target is human Phosphoinositide 3-kinase alpha (PI3Ka), PIK3CA (gene 5290) (UniProt P42336). The test can be described thus: NVS_ENZ_hPI3Ka: NovaScreen (NVS) Enzymatic Assay for human Phosphoinositide 3-kinase alpha (PI3Ka) (AID 2283196). In a few lines: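 Duplicate single-point screen (25 uM), then singleton dose-response (max 50 uM) for compounds meeting the threshold. Cell-free kinase reaction, 1 h; fluorescent mobility-shift readout.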

Test [10] has as its target Glycogen synthase kinase-3 beta (Homo sapiens) (UniProt P49841). Kind of test: NVS_ENZ_hGSK3b: NovaScreen (NVS) Enzymatic Assay for human Glycogen Synthase Kinase-3 beta (GSK3b) (AID 2283165). The essentials:
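Recombinant enzyme with specific fluorescent substrate, 1 h, product separated by electrophoretic mobility shift. Primary duplicate screen at 25 uM; actives (e.g. 30% inhibition) followed in singleton concentration-response to 50 uM. Signal loss fitted versus DMSO.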

Test [11] concerns the target human c-Jun N-terminal Kinases (JNK2), MAPK9 (gene 5601) (UniProt P45984). The test can be described thus: NVS_ENZ_hJNK2: NovaScreen (NVS) Enzymatic Assay for human c-Jun N-terminal Kinases (JNK2) (AID 2283171). The essentials:
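Chemicals first tested in duplicate at 25 uM, then in singleton concentration series up to 50 uM, against extracted JNK2 enzyme. Activity loss read by fluorescence with mobility-shift separation 1 h post-dose; DMSO baseline.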

The target of test [12] is human MAP Kinase-Activated Protein Kinase 2 (MAPKAPK2), MAPKAPK2 (gene 9261) (UniProt P49137). Kind of test: NVS_ENZ_hMAPKAPK2: NovaScreen (NVS) Enzymatic Assay for human MAP Kinase-Activated Protein Kinase 2 (MAPKAPK2) (AID 2283178). In a few lines: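 Chemicals screened in duplicate at 25 uM, then to 50 uM top concentration in concentration-response, against recombinant human MAPKAPK2; substrate conversion read 1 hr post-dosing by fluorescence after electrophoretic mobility-shift separation, loss-of-signal relative to DMSO.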

Test [13] addresses human Matrix Metalloproteinase-2 (MMP2), MMP2 (gene 4313) (UniProt P08253). The test can be described thus: NVS_ENZ_hMMP2: NovaScreen (NVS) Enzymatic Assay for human Matrix Metalloproteinase-2 (MMP2) (AID 2283184). The essentials: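 Compounds first screened in duplicate at a single 25 uM, with actives followed up in concentration series. Recombinant human MMP2 cleaves a fluorogenic substrate; fluorescence taken at 1 h, inhibition fitted relative to DMSO.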

Test [14] has as its target human Mitogen- and Stress-activated Protein Kinase-1 (Msk1), RPS6KA5 (gene 9252) (UniProt O75582). Kind of test: NVS_ENZ_hMsk1: NovaScreen (NVS) Enzymatic Assay for human Mitogen- and Stress-activated Protein Kinase-1 (Msk1) (AID 2283187). The essentials: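 Chemicals first run in duplicate at 25 uM, with actives followed up in singleton concentration series to 50 uM maximum. Enzyme activity came from substrate/product mobility-shift separation with fluorescence detection after 1 h incubation of the recombinant protein.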

Test [15] deals with human Phosphodiesterase 4A1 (PDE4A1), PDE4A (gene 5141) (UniProt P27815). The test can be described thus: NVS_ENZ_hPDE4A1: NovaScreen (NVS) Enzymatic Assay for human Phosphodiesterase 4A1 (PDE4A1) (AID 2283191). The essentials:
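Fluorescent substrate turnover by recombinant PDE4A1 read after 1 h by mobility-shift separation. Primary duplicate screen at 25 uM; hits retested in concentration series with a 50 uM maximum, relative to DMSO.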

The target of test [16] is Mitogen-activated protein kinase 3 (Homo sapiens) (UniProt P27361). The test can be described thus: NVS_ENZ_hMAPK3: NovaScreen (NVS) Enzymatic Assay for human Mitogen-Activated Protein Kinase 3 (MAPK 3) (AID 2283177). The essentials: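 Chemicals were first tested in duplicate at 25 uM, with hits re-run as concentration series (max 50 uM). Recombinant enzyme activity, measured 1 h post-dose in a cell-free format, was read by fluorescence/mobility shift relative to DMSO.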

For test [17], the target named is cAMP-dependent protein kinase catalytic subunit alpha (Homo sapiens) (UniProt P17612). The test can be described thus: NVS_ENZ_hPKA: NovaScreen (NVS) Enzymatic Assay for human Protein Kinase A (PKA) (AID 2283192). The essentials: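 Cell-free kinase activity read by fluorescence after mobility-shift separation of substrate and product, 1 h post-dosing. Single-concentration duplicate screen (25 uM) preceded singleton concentration series (top 50 uM); loss of signal versus DMSO.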

Test [18] concerns the target human Janus Kinase 2 (Jak2), JAK2 (gene 3717) (UniProt O60674). The test can be described thus: NVS_ENZ_hJak2: NovaScreen (NVS) Enzymatic Assay for human Janus Kinase 2 (Jak2) (AID 2283169). The essentials: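 Single-point duplicate screen at 25 uM, with hits run in concentration series to a 50 uM top dose. Substrate-product separation by mobility shift with fluorescence detection, 1 h post-dosing; DMSO baseline.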

The target of test [19] is human LYN Proto-Oncogene, Src family Tyrosine Kinase (LynA), LYN (gene 4067) (UniProt P07948). Kind of test: NVS_ENZ_hLynA: NovaScreen (NVS) Enzymatic Assay for human LYN Proto-Oncogene, Src family Tyrosine Kinase (LynA) (AID 2283173). The essentials:
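Recombinant kinase with fluorescent substrate; product separated from substrate by electrophoretic mobility shift and read 1 h after dosing. Duplicate screen at 25 uM, then concentration-response up to 50 uM; activity scored as signal loss against DMSO.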

Test [20] deals with human Matrix Metalloproteinase-9 (MMP9), MMP9 (gene 4318) (UniProt P14780). Kind of test: NVS_ENZ_hMMP9: NovaScreen (NVS) Enzymatic Assay for human Matrix Metalloproteinase-9 (MMP9) (AID 2283190).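 Further: cell-free recombinant MMP9 protease activity read by fluorescent substrate signal; active means inhibition seen as loss of fluorescence signal versus DMSO.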 In a few lines:
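Screening concentration 25 uM, duplicate wells, then dose series for confirmation. Cell-free enzymatic reaction measured by fluorescence intensity 1 h post-dosing; decreased signal versus DMSO taken as activity.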

What is called AC50 is the concentration giving half of the maximal activity seen.

human Matrix Metalloproteinase-7 (MMP7), MMP7 (gene 4316), sequence (P09237 whole entry, looked up): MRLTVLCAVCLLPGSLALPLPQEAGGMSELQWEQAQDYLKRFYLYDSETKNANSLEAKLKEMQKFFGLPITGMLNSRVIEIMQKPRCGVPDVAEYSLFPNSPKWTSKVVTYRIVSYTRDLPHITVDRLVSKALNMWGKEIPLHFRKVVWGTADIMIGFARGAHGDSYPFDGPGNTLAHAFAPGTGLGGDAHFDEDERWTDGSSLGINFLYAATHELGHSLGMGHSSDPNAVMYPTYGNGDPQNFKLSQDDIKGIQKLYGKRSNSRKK
Mitogen-activated protein kinase 3 (Homo sapiens), sequence (P27361 whole entry, looked up): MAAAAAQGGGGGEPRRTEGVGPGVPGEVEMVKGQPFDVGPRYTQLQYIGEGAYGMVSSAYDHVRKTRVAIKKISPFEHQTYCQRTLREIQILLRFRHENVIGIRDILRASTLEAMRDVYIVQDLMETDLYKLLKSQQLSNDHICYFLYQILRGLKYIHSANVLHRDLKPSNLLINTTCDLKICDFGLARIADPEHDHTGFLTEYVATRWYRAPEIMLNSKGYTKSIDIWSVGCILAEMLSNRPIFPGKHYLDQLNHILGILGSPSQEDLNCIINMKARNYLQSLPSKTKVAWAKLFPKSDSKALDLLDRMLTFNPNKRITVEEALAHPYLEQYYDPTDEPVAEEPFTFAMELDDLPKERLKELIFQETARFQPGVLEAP
human Phosphodiesterase 10 (PDE10), PDE10A (gene 10846), sequence (Q9Y233 whole entry, looked up): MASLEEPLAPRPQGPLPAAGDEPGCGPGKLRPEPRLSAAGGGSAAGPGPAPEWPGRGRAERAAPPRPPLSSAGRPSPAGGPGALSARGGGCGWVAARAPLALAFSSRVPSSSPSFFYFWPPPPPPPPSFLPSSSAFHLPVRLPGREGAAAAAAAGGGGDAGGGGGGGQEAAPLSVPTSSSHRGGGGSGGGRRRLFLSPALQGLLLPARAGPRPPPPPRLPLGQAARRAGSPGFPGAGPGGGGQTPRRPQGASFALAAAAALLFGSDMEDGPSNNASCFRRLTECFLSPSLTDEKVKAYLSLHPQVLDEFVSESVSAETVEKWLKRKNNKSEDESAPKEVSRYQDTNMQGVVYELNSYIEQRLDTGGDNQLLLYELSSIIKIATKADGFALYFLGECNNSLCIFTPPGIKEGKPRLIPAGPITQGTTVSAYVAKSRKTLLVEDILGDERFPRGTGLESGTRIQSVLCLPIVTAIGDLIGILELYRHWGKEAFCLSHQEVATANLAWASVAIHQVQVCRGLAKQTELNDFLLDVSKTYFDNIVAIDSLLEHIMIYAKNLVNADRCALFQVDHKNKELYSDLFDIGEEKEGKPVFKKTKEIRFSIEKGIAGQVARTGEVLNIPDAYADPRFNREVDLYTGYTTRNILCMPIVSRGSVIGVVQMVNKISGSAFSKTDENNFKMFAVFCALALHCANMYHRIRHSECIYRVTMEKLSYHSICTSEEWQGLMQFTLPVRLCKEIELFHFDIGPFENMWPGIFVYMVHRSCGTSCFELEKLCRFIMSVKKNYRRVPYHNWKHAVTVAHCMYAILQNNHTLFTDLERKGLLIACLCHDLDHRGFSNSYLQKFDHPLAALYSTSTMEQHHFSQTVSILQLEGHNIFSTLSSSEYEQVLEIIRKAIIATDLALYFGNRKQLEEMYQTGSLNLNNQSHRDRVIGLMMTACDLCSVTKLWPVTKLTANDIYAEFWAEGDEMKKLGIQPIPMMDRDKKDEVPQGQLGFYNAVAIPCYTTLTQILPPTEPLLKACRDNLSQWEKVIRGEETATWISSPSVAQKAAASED
human Mitogen- and Stress-activated Protein Kinase-1 (Msk1), RPS6KA5 (gene 9252), sequence (O75582 whole entry, looked up): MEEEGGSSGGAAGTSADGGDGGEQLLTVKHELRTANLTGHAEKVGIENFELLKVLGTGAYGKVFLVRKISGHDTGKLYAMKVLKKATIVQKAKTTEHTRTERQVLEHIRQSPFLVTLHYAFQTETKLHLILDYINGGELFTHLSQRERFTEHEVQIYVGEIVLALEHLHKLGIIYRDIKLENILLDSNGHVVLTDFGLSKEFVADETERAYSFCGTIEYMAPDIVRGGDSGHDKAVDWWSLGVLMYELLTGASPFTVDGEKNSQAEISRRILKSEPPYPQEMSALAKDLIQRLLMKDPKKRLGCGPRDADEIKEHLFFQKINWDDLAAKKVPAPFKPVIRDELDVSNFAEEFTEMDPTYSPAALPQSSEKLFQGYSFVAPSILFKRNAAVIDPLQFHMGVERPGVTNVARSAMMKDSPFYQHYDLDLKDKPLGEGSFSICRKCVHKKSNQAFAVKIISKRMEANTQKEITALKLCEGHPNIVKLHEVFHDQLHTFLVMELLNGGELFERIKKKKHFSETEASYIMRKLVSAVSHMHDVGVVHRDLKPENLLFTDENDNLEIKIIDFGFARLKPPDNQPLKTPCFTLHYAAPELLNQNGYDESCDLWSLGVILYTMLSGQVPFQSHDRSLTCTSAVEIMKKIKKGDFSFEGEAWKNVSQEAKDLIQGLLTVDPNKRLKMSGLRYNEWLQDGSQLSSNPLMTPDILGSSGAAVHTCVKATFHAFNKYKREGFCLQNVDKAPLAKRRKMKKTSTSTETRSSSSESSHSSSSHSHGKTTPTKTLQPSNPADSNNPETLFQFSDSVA
human Phosphoinositide 3-kinase alpha (PI3Ka), PIK3CA (gene 5290), sequence (P42336 whole entry, looked up): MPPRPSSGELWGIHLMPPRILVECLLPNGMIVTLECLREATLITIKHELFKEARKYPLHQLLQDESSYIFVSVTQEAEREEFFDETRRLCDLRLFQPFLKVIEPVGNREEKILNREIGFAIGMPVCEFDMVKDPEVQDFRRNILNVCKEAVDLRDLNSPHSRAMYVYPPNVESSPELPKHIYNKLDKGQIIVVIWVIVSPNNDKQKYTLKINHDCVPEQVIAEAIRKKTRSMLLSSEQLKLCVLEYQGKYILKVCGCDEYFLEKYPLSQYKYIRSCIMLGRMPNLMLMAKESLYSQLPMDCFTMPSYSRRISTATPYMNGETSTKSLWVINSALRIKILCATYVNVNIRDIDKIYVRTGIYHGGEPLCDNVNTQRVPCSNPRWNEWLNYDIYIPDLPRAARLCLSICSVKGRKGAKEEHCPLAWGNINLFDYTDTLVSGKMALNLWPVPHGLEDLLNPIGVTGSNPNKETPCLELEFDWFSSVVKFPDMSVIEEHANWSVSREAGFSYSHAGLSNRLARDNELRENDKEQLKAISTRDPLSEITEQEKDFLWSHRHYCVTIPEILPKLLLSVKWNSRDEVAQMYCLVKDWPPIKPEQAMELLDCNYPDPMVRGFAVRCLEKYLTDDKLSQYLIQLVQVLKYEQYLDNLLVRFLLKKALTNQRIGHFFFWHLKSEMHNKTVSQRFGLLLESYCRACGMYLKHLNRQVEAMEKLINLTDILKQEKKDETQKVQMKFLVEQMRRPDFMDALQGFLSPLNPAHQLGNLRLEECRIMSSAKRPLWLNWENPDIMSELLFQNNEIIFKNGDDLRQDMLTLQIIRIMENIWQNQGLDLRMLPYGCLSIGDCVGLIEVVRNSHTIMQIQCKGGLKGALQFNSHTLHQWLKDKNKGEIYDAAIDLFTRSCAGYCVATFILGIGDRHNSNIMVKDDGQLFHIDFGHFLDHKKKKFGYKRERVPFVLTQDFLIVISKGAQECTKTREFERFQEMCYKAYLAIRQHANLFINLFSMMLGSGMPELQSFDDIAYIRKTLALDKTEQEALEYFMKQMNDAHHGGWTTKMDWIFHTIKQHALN
human Phosphodiesterase 4A1 (PDE4A1), PDE4A (gene 5141), sequence (P27815 whole entry, looked up): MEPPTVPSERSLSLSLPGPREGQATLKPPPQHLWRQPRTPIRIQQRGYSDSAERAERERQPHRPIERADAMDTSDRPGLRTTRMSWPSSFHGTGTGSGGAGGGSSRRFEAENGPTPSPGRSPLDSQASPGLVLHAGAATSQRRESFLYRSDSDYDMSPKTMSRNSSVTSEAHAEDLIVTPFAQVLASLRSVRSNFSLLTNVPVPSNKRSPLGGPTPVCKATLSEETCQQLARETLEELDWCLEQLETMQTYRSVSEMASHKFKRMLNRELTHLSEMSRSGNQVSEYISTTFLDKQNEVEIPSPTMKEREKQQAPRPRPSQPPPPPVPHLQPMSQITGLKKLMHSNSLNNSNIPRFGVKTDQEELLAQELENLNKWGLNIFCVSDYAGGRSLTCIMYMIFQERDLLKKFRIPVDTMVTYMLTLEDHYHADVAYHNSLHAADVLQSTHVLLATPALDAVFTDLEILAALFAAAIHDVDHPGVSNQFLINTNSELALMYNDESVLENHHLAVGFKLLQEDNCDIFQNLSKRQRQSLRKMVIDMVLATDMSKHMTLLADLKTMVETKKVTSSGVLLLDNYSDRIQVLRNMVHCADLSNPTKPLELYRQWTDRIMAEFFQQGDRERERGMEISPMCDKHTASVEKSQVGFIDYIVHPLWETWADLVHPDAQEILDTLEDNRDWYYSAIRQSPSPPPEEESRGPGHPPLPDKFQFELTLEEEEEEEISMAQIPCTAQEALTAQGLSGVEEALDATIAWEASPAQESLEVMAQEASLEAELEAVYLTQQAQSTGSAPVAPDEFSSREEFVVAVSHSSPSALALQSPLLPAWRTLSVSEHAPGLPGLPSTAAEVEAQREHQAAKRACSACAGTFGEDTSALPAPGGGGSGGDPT
Glycogen synthase kinase-3 beta (Homo sapiens), sequence (P49841 whole entry, looked up): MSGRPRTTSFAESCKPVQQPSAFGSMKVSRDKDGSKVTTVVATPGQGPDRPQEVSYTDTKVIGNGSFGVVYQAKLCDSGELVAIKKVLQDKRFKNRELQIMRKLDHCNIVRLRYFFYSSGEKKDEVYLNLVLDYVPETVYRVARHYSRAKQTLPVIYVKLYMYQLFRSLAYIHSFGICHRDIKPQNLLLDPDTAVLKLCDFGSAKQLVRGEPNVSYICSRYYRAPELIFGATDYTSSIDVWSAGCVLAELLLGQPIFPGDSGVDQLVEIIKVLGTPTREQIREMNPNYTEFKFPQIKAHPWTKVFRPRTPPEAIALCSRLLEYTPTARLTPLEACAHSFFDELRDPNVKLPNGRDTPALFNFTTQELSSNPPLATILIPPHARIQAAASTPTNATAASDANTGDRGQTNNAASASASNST

For the molecule `C[C@]12CC[C@@H]3c4ccc(O)cc4C[C@@H](CCCCCCCCCS(=O)CCCC(F)(F)C(F)(F)F)[C@H]3[C@@H]1CC[C@@H]2O` (stereo not given in full), the call in [1] and in test [2] was inactive.

For `CCOC(=O)C(C)Oc1ccc(Oc2nc3ccc(Cl)cc3o2)cc1` (stereo not given), the molecule was called inactive in [3].

Take `CCOC(=O)c1ccc(O)cc1`: the molecule was called inactive in test [4] and in test [5].

Consider `CCC(C)OC(=O)N1CCCCC1CCO` (stereo not given), for which, in test [6], the molecule was classed as inactive.

As for `COC(=O)c1c(Cl)nn(C)c1S(=O)(=O)NC(=O)Nc1nc(OC)cc(OC)n1`, in test [4], the result was inactive.

With `CN(C)C(=O)Nc1ccc(Cl)c(Cl)c1`, the molecule was classed as inactive in test [7], in [2] and in test [8].

Turning to `CCSC(=O)N(CC(C)C)CC(C)C`, the call in [9] was inactive.

`CCCCOC(=O)[C@@H](C)Oc1ccc(Oc2ccc(C(F)(F)F)cn2)cc1`: the call in test [1] and in test [2] was inactive.

Take `O=C(O)C1(C(=O)Nc2ccc(Cl)cc2Cl)CC1`: the outcome in test [10], in [12], in test [2] and in test [14] was inactive. Besides, the AC50 is 25 µM (active) in test [11]; 8.27 µM (active) in test [13]; 24.2 µM (active) in test [15]; 13 µM (active) in [4]; 34.9 µM (active) in test [6]; 19.7 µM (active) in test [8].

On to `C[C@]12C[C@H](O)[C@H]3[C@@H](CCC4=CC(=O)CC[C@@]43C)[C@@H]1CC[C@@H]2C(=O)CO`, for which the call in test [2] was inactive.

With `COC(=O)c1ccccc1S(=O)(=O)NC(=O)Nc1nc(OC(F)F)cc(OC(F)F)n1`, the outcome in [16], in test [12] and in test [17] was inactive.

Regarding `O=C(c1ccc(O)cc1O)c1ccc(O)cc1O`, the AC50 in test [10] is 25 µM (active); in test [7] it was 19.3 µM (active); in [18], 21 µM (active); in test [14], 24.1 µM (active); in test [4], 22 µM (active). Moreover, the result in [19] and in test [17] was inactive.

Regarding `CC(C)(c1ccc(O)cc1)c1ccc(O)cc1`, the outcome in [18], in [11], in test [16], in test [3], in test [1] and in test [2] was inactive. Moreover, the molecule was classed as inactive in test [9] and in [5]. For the same molecule, the AC50 in [9] was 25.4 µM (active).

Turning to `CCNc1nc(N)nc(Cl)n1`, in test [15], the AC50 is 25 µM (active).

For `S=C([S-])NCCNC(=S)[S-].[Mn+2]`, the AC50 is 0.306 µM (active) in test [10]; 10 µM (active) in test [16]; 0.468 µM (active) in test [12]; 6.6 µM (active) in [3]; 2.09 µM (active) in [14]; 16.7 µM (active) in [15]. Further, the AC50 in test [17] and in test [6] was 25 µM (active) in each case. Moreover, the molecule was called inactive in [1], in test [20] and in [9].

On to `N[C@@H](Cc1cc(I)c(Oc2ccc(O)c(I)c2)c(I)c1)C(=O)O`, for which the figures for the AC50 in [18] and in [3] were 5.49 µM (active) and 5.14 µM (active), respectively. Moreover, the molecule was classed as inactive in test [12].

On to `CCCOC(=O)NCCCN(C)C`, for which the molecule was classed as inactive in test [2].

In the case of `CC(=O)[C@H]1CC[C@H]2[C@@H]3CCC4=CC(=O)CC[C@]4(C)[C@H]3CC[C@]12C`, the call in test [10] was inactive.
